From PubChem BioAssay
TMEM16A act: activates or potentiates the mouse TMEM16A chloride channel. 340,000 tested, 0.3% active. B-score at 10 µM. HEK293 TMEM16A/YFP-H148Q/I152L, iodide quench fluorescence; active compounds read low. Q8BHY3;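 active means fluorescence-ratio B-score plate-corrected deviation score at least 3 library SD below zero, with starting fluorescence score within 5 deviations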;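 further: channel opened by trigger with iodide after compound preincubation; score built on the fluorescence ratio of max minus min over baseline; more negative score means more quench and so TMEM16A activation or potentiation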
PHOSPHO1 inh: blocks human PHOSPHO1 phosphatase activity | Q8TCT1 | recombinant PHOSPHO1, absorbance phosphatase assay | inhibition, % at 13.3 µM | 290,000 tested, 1.1% active | AID 1565; in the data active means inhibition above about 60%
ANO1 block: mouse TMEM16A channel inhibition, primary screen; HEK293 TMEM16A/YFP iodide influx fluorescence, ionomycin; 310,000 tested, 1.2% active; normalized B-score (activity score, 25-100; higher = stronger inhibition) at 10 µM; Q8BHY3;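 active means ratio plate-corrected score three or more library SD toward inhibition, starting fluorescence score within five deviations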;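 further: score derived from kinetic fluorescence span divided by baseline fluorescence per well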
CHT block: inhibitors of human choline transporter CHT | Q9GZV3 | CHT-expressing cells, membrane potential dye, choline response; active compounds read low | B-score at 10 µM | 310,000 tested, 0.86% active | AID 488975;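 active means B-score over 3 SD under the library average, and starting fluorescence ratio not unusually high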;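 further: choline stimulus applied at its EC90 after an EC20 pre-addition; B-score computed on integrated fluorescence ratio after choline addition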
Target sequence (Q9GZV3 whole entry, looked up): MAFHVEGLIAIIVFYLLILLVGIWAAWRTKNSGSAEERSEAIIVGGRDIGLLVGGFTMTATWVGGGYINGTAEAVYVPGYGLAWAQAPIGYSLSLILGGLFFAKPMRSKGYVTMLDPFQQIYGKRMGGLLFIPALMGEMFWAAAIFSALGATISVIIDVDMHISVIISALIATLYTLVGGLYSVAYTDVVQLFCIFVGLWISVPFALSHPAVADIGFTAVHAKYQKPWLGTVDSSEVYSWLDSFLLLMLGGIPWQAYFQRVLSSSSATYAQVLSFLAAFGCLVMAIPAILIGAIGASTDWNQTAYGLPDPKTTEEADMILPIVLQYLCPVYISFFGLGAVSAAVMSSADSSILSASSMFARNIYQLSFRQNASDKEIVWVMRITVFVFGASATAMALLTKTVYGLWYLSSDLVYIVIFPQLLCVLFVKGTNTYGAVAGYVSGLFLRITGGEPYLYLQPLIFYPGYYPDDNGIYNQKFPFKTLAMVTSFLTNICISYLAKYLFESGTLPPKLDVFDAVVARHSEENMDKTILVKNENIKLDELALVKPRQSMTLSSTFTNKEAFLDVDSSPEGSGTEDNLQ
HDAC3 inhib: inhibitors of human histone deacetylase 3 | recombinant HDAC3, fluorogenic peptide/trypsin coupled, fluorescence | inhibition, % at 8.3 µM | 320,000 tested, 0.15% active | AID 2718; in the data active means inhibition above about 26%, passing the limit was not always enough
CHT allo act: allosteric activators of human choline transporter CHT | CHT-expressing cells, membrane potential dye, choline EC20; active compounds read high; LV-AA mutant CHT in HEK293 cells | B-score at 10 µM | 310,000 tested, 0.49% active | Q9GZV3;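 active means initial fluorescence not abnormally high and integrated response B-score, plate-corrected, over 3 SD above library mean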
CHT inh conf: human CHT inhibition, confirmatory screen. AID 493221. shares compounds with CHT block. CHT activity remaining % of control (active compounds read low), % at 10 µM. CHT-expressing cells, choline membrane potential dye; LV-to-AA substituted CHT, HEK293 cells. 2,400 tested, 70% active;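 active means choline transporter activity left, mean of duplicates at 10 µM, below buffer-only control mean minus 3 SD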;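 further: depolarization triggered by choline at its EC90 following an EC20 pre-addition; 0% = hemicholinium-3 full block and 100% = buffer-only control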
HEK293 MPD ctr: activity in parental HEK293 cells lacking CHT; shares compounds with CHT block; membrane potential dye, choline response; active = decrease or increase beyond buffer ±3SD; membrane potential ratio readout (active if shifted either direction beyond buffer ±3SD; no single direction) at 10 µM; 2,400 tested, 4% active; AID 493222;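 further: parental cells lack the transporter so any hit is non-specific; ratio is peak minus trough fluorescence over baseline after EC90 choline challenge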
* = called active by the depositor; i = inactive; / = no result shown. Sampled rows, rich in hits. Any-hit rate of the full collection: about 3.2%.

SMILES	TMEM16A act	PHOSPHO1 inh	ANO1 block	CHT block	HDAC3 inhib	CHT allo act	CHT inh conf	HEK293 MPD ctr
CC(C)c1ccc(C(C)NC(=O)C2CCCC2)cc1 (centres undefined)	i	52.1	i	-5.3*	3.2	i	66.3%*	i
CCOC(=O)C12CNC(=O)C(C(=O)OCC)(CNC1=O)C2	i	6.7	i	i	-1.4	i	/	/
O=C(NCC(c1ccco1)N1CCCC1)c1cccc(NS(=O)(=O)c2ccc(Br)cc2)c1 (centres undefined)	i	/	i	i	3.7	i	/	/
Cc1ccc(S(=O)(=O)NNC(=O)c2sc3nc(C)cc(C)c3c2-n2cccc2)cc1	i	29.4	i	-4.97*	8.5	i	i	i
NC(=O)c1ccsc1NC(=O)COC(=O)Cc1c[nH]c2ccccc12	i	/	i	i	-5.5	i	/	/
COc1nc(-c2ccccc2)ccc1-c1noc(COc2ccccc2)n1	i	-7.4	i	i	3.1	i	/	/
CC1CCC(NC(=O)c2ccc(NC3=NC4CS(=O)(=O)CC4S3)cc2)CC1 (centres undefined)	i	52.9	i	-5.99*	-2.7	i	33.9%*	i
CCCNC(=O)c1ccc(COc2ccc(C)cc2)o1	i	34.0	i	-5.02*	-1.1	i	51.9%*	i
CCCC(=O)Nc1ccc(C(=O)NNC(=O)c2cccs2)cc1	i	17.9	i	i	0.5	i	/	/
Cc1[nH]n(-c2ccccc2)c(=O)c1C(c1cccc([N+](=O)[O-])c1O)c1c(C)[nH]n(-c2ccccc2)c1=O	i	-23.6	i	-7.23*	2.5	i	-6.2%*	i
CCn1c(N)c(C(=O)NCc2ccc3c(c2)OCO3)sc1=S	i	-36.8	i	i	7.7	i	/	/
N#C/C(=N/Nc1ccc(OC(F)(F)F)cc1)C(N)=S	i	20.3	100*	-11.1*	6.5	i	29.8%*	i
O=C(c1ccc(CN2CCc3ccccc3C2)cc1)N1CCN(c2ccc(F)cc2)CC1	i	/	i	-4.97*	11.0	i	i	i
CC(C)N(Cc1ccccc1)C(=O)COC(=O)C1CCN(c2ccc(C(F)(F)F)cn2)CC1	i	/	/	/	/	/	/	/
Cc1ccc(-n2cccc2C(=S)N=P(N(C)C)(N(C)C)N(C)C)cc1	i	67.3*	i	i	2.3	i	/	/
COc1ccccc1N1CCN(C(=O)CCC(=O)N2CCN(c3ccccc3OC)CC2)CC1	i	29.5	i	i	-2.0	i	/	/
Cc1ccc(S(=O)(=O)N2CCC(C(=O)OCC(=O)NCCc3ccccc3)CC2)cc1C	i	/	i	i	-3.9	i	/	/
COc1cc(C(CC(=O)N2CCCC2)c2c(OC)cc(OC)c3c(-c4ccccc4)cc(=O)oc23)cc(OC)c1OC (centres undefined)	i	4.0	i	i	8.4	i	/	/
CSc1ccccc1NC(=O)COC(=O)/C=C/c1ccco1	i	/	/	/	0.5	/	/	/
Cc1ccc(C(=O)c2ncc[nH]2)cc1	i	/	i	i	0.4	i	/	/
CCC(C)c1ccc(NC(=S)NC(C)C2CCCO2)cc1 (centres undefined)	i	5.5	i	-8.32*	-7.2	i	47.1%*	i
Cc1cc(C=C2C(=O)c3ccccc3C2=O)c(C)n1-c1ccc(Cl)cc1	i	-13.8	/	/	/	/	/	/
CN(C(=O)COC(=O)CSc1ccc([N+](=O)[O-])cc1)C1CCS(=O)(=O)C1 (centres undefined)	i	/	i	i	6.3	i	/	/
CC(C)n1c(=S)[nH]c2cc(Cl)ccc21	i	12.3	i	-6.88*	3.7	i	51.8%*	i
Cc1ccccc1NC(=O)c1ccc(CN2CC(=O)N3CCCCC3C2=O)cc1 (centres undefined)	i	22.8	i	i	-2.0	i	/	/
SMILES	TMEM16A act	PHOSPHO1 inh	ANO1 block	CHT block	HDAC3 inhib	CHT allo act	CHT inh conf	HEK293 MPD ctr
COc1ccc(/C=N/n2c(-c3cc(C)[nH]n3)n[nH]c2=S)cc1OC	i	92.7*	i	i	10.2	i	/	/
CCOC(=O)C1CCCN(C(=O)c2ccc3c(c2)OCCO3)C1 (centres undefined)	i	/	/	/	/	/	/	/
CNC(=O)c1c(NC(=O)c2cccc(N3C(=O)CCC3=O)c2)sc2c1CCC2	i	-34.9	i	i	/	i	/	/
CCCn1nc([N+](=O)[O-])c(C(C#N)c2nc3ccccc3o2)c(Cl)c1=O (centres undefined)	i	17.4	100*	-12.4*	6.0	i	16.4%*	i
CC(C)Cc1nc2oc3c(Cl)ncnc3c2c2c1CCCC2	i	17.1	i	i	-6.4	i	/	/
Cc1cc(=O)[nH]c(SCC(=O)/C=C2\N(C)c3ccccc3C2(C)C)n1	i	-15.3	i	-5.02*	4.1	i	69.1%*	i
CCCCCCCCCCCCN1[C@@H](CC(=O)O)c2cc(C(F)(F)F)ccc2S1(=O)=O	i	/	100*	-7.29*	11.1	i	43.6%*	i
COc1ccc(N(CC(=O)Nc2ccc(C)cc2)S(=O)(=O)c2c(C)noc2C)cc1	i	26.1	i	i	3.3	i	/	/
CCn1nc(C)c(NC(=O)/C=C/c2ccc(OC)c(COc3ccc(Cl)cc3Br)c2)c1C	i	4.2	i	i	3.9	i	/	/
CC(C)c1ccc(C(=O)CSc2ncn[nH]2)cc1	i	100.2*	i	i	15.6	i	/	/
O=C(NNS(=O)(=O)c1ccc([N+](=O)[O-])cc1)c1ccccc1	i	/	/	/	/	/	/	/
CN1CCC(N(C)C(=S)NCCc2ccccc2)CC1	i	8.3	i	-7.33*	-0.7	i	i	i
Cc1cccc(CNc2ccc(C(CC(N)=O)NC(=O)c3ccccc3)cc2[N+](=O)[O-])c1 (centres undefined)	i	20.4	i	i	-2.2	i	/	/
C=C(C(=O)O)C(CCCCCC)C(=O)O (centres undefined)	i	3.8	i	i	-3.7	i	/	/
CCOc1ccc(OCC(=O)c2c(O)c3ccccc3oc2=O)cc1	i	68.5*	i	i	-3.0	i	/	/
